Data taken from publication PMC5540273 (PLoS ONE, 2017).

Columns and labels:
Details in all cases: concentration: 1 μM, replicates: in singlicate; n = 1
[1] = tested on: T1, RSK1(Kin.Dom.1-N-terminal)
T1 construct: gene RPS6KA1

[2] = tested on: T2, RSK1(Kin.Dom.2-C-terminal)
T2 construct: gene RPS6KA1

[3] = tested on: T3, RSK2(Kin.Dom.1-N-terminal)
T3 construct: gene RPS6KA3

[4] = tested on: T4, RSK2(Kin.Dom.2-C-terminal)
T4 construct: gene RPS6KA3

[5] = tested on: T5, RSK3(Kin.Dom.1-N-terminal)
T5 construct: gene RPS6KA2

[6] = tested on: T6, RSK3(Kin.Dom.2-C-terminal)
T6 construct: gene RPS6KA2

[7] = tested on: T7, RSK4(Kin.Dom.1-N-terminal)
T7 construct: gene RPS6KA6

[8] = tested on: T8, RSK4(Kin.Dom.2-C-terminal)
T8 construct: gene RPS6KA6

S6K1 = tested on: S6K1
SBK1 = tested on: SBK1
SGK2 = tested on: SGK2
SGK3 = tested on: SGK3
SGK = tested on: SGK
SIK2 = tested on: SIK2
SIK = tested on: SIK
SLK = tested on: SLK
SNARK = tested on: T9, SNARK
T9 construct: gene NUAK2

SNRK = tested on: SNRK
SRC = tested on: SRC
SRMS = tested on: SRMS
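Also: KINOMEscan kinase panel screen.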

SMILES | %Inh [1] [%] | %Inh [2] [%] | %Inh [3] [%] | %Inh [4] [%] | %Inh [5] [%] | %Inh [6] [%] | %Inh [7] [%] | %Inh [8] [%] | %Inh (S6K1) [%] | %Inh (SBK1) [%] | %Inh (SGK2) [%] | %Inh (SGK3) [%] | %Inh (SGK) [%] | %Inh (SIK2) [%] | %Inh (SIK) [%] | %Inh (SLK) [%] | %Inh (SNARK) [%] | %Inh (SNRK) [%] | %Inh (SRC) [%] | %Inh (SRMS) [%]
Cc1nnc(-c2ccc3ncn(-c4ccc(S(C)=O)cc4)c3c2)o1 (stereo not drawn) | 19 | 21 | 4 | 0 | 0 | 18 | 0 | 32 | 0 | 0 | 0 | 0 | 0 | 13 | 20 | 14 | 0 | 0 | 5 | 0
COC(=O)c1c(-c2ccccc2)c2cc(Br)ccc2c(=O)n1Cc1ccc(S(C)(=O)=O)cc1 | 3 | 14 | 0 | 9 | 14 | 0 | 24 | 6 | 0 | 5 | 21 | 23 | 14 | 0 | 22 | 0 | 20 | 11 | 8 | 0
CN1C(=O)C(Nc2ccccc2)=C(c2ccccc2)C1=O [SB-300079] | 8 | 0 | 37 | 0 | 0 | 0 | 10 | 12 | 0 | 0 | 0 | 11 | 7 | 7 | 3 | 0 | 12 | 0 | 0 | 21
COc1cc2nccc(Nc3cccc(Oc4ccccc4)c3)c2cc1OC.Cl [GW284543] | 0 | 0 | 0 | 0 | 10 | 0 | 0 | 0 | 0 | 16 | 0 | 0 | 37 | 0 | 0 | 21 | 0 | 0 | 7 | 55
COc1cc(Nc2ccnc3ccc(C(F)(F)F)cc23)cc(OC)c1OC [GW577382] | 18 | 0 | 98.3 | 32 | 4 | 20 | 0 | 21 | 1 | 5 | 0 | 0 | 10 | 25 | 31 | 24 | 0 | 0 | 36 | 0
CCC(=O)c1c(-c2ccccc2)c2cc(Cl)ccc2c(=O)n1Cc1cc(C(=O)NC2CC2)n(C)n1 | 0 | 8 | 0 | 30 | 6 | 0 | 8 | 0 | 7 | 0 | 5 | 10 | 2 | 55 | 1 | 0 | 0 | 0 | 0 | 0
